Source: PubChem BioAssay (National Center for Advancing Translational Sciences (NCATS))
Only some compounds are listed: those with a hit (about 11% of all), similar ones and a draw of the others.
HTT aggregate: qHTS Multiplex Assay to Identify Dual Action Probes in a Cell Model of Huntington: Aggregate Formation (GFP); 1.1% of 220,000 active; PC12 HttQ103-GFP aggregates, Acumen cytometry, 40 h; Potency, µM (titrated, usually from 46.1 µM), without a hit: top-dose activity change, negative = inhibition, hits mostly inhibitors; also: potency is read from the fitted curve at half-maximal effect; % is scaled to controls: 0 for no effect and ±100 for the full control effect; nearly all actives have a fitted effect of over 60% in size
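Aggregate formation scored by laser-scanning cytometer (488 excitation, 500–530 emission) in lysed PC12 cells expressing Q103-GFP after 100 nM tebufenozide induction; library tested in dose series, with ATPLite reagent added in the multiplex.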
ALDH1A1 block: qHTS Assay for Inhibitors of Aldehyde Dehydrogenase 1 (ALDH1A1); Aldehyde dehydrogenase 1A1 (Homo sapiens), P00352; Purified ALDH1A1, NADH fluorescence, propionaldehyde substrate; Potency, µM (series often up to 75.3 µM), for the others: at the highest dose activity, negative = inhibition, most hits filed as inhibitors; 7.3% of 220,000 active; AID 1030, 2008; active = well fitted inhibition curve with a large enough effect, not every such curve was filed as active; inconclusive = small, poorly fitted or top-dose-only effect, or another doubt; inactive = no such curve, though single readings can be large or run the other way;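 also: potency is read from the fitted curve at half-maximal effect; plate controls were no enzyme wells and a reference inhibitor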
CBFb RUNX1 block: qHTS Assay for Compounds Blocking the Interaction Between CBF-beta and RUNX1 for the Treatment of Acute Myeloid Leukemia; AID 1477, 2009; Potency, µM (highest dose often 59.8 µM), inactives show at the highest dose activity, negative = inhibition, most hits filed as inhibitors; 230,000 tested, under 10 active; AlphaScreen CBFb-His/RUNX1-biotin binding, biochemical; also: % of control where 0% means no effect
Target sequence (Q01196 whole entry, looked up): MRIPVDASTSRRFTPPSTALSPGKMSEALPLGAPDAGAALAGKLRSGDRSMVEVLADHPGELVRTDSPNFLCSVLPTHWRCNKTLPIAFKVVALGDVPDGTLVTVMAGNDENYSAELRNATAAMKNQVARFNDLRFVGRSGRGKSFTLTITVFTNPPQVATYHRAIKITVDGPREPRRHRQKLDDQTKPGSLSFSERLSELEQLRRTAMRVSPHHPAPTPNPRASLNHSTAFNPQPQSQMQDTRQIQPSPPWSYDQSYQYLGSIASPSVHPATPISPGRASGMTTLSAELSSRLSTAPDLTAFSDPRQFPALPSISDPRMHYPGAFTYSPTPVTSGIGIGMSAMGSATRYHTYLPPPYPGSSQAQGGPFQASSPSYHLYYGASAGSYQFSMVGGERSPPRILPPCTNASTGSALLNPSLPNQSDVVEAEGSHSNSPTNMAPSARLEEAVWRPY
Target sequence (Q13951 whole entry, looked up): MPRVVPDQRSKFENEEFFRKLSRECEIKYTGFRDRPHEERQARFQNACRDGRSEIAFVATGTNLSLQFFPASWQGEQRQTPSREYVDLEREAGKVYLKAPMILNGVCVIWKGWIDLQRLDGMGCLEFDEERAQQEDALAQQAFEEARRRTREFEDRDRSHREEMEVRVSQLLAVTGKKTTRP
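Inhibition was taken as any reduction in AlphaScreen signal from the CBF-beta–RUNX1 pair (His and biotin tags, 30 nM each), measured after compound (15 min) and bead (90 min) incubations at room temperature.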
HTT cytoprotect: qHTS Multiplex Assay to Identify Dual Action Probes in a Cell Model of Huntington: Cytoprotection (ATP); AID 1471, 2008; Potency, µM (highest dose often 56.4 µM), without a hit: cytoprotection (ATP increase), most hits filed as activators; PC12 HTT-Q103 induced, cytoprotection, ATP luminescence, 40 h; 0.14% of 230,000 active; also: potency is read from the fitted curve at half-maximal effect; % of control where 0% means no effect; nearly all actives have a fitted effect of over 45% in size
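Quantitative HTS on tebufenozide-induced (100 nM) PC12 cells expressing HTTQ103 exon 1–GFP; compounds tested as a concentration series; survival measured via cellular ATP.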
PNC inhibitor: High Content Assay for Compounds that inhibit the Assembly of the Perinucleolar Compartment | 3.1% of 140,000 active | PC3M PTB-GFP, PNC prevalence imaging, 16 h; hits give low values | activity change (PNC), negative = inhibition, % at 10 µM;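 active = readout at or below -70, meaning at least 70% loss of cells showing the perinucleolar compartment, a nuclear body marking cancer cells; inconclusive = readout between -30 and a set limit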;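 also: plate controls were DMSO wells for no effect and camptothecin positive control wells for full effect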
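Compounds are pinned in duplicate onto adhered PC3M cells stably expressing GFP-tagged PTB and incubated 16 h at 37 C. Cells are then fixed, nuclei stained with Hoechst, and PNC-positive cells counted.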
HPGD block: qHTS Assay for Inhibitors of HPGD (15-Hydroxyprostaglandin Dehydrogenase). 4.3% of 150,000 active. 15-hydroxyprostaglandin dehydrogenase [NAD(+)] (Homo sapiens), P15428. purified HPGD, NADH fluorescence kinetic, PGE2 substrate. AID 894, 2007. Potency, µM, for inactives: at the highest dose activity change, negative = inhibition, most hits filed as inhibitors; active = well fitted inhibition curve with a large enough effect, not every such curve was filed as active; inconclusive = small, poorly fitted or top-dose-only effect, or another doubt; inactive = no such curve, though single readings can be large or run the other way; also: potency is read from the fitted curve at half-maximal effect; % is scaled to controls: 0 for no effect and ±100 for the full control effect
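NADH formation kinetics: reaction with 30 uM PGE2 and 1 mM NAD+ (final), 20 nM enzyme, Tris-HCl pH 8 with Tween 20, after 15 min compound preincubation at room temperature. Fluorescence change, last versus first of five reads.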
The depositor's hits bear a star; ? = inconclusive; / = no result shown; [ ] = another dose, or the depositor's remark. Unless noted, calls follow the shape of the dose curve; as a rule, active = well fitted curve in the direction sought with a large enough effect; inconclusive = small, poorly fitted or top-dose-only effect, or another doubt; inactive = no such curve, though single readings can be large; an effect the other way counts as inactive or inconclusive.

SMILES	HTT aggregate	ALDH1A1 block	CBFb RUNX1 block	HTT cytoprotect	PNC inhibitor	HPGD block
Cc1cc2c3c(cccc3n1)C(=O)c1ccccc1-2	/	-11%	-26%	-113%	/	-3%
Fc1ccc(C2CCCN2Cc2nc(CC3CC3)no2)cc1 (centres undefined)	-9%[9.22 µM]	6%	5%	2%[10 µM]	/	/
COc1ccc(CCNC(=O)Cn2c(=O)n(-c3cc(F)ccc3F)c(=O)c3sccc32)cc1OC	10%	1µM*	-5%	/	/	/
CC(=O)c1cccc(NC(=O)c2ccc3c(=O)n4c(nc3c2)CCCCC4)c1	-18%	5µM*	7%	-49%	/	/
COc1cc(S(=O)(=O)NCC2CCCO2)ccc1Br (centres undefined)	2%	-6%	1%	3%	-112*	-12%
O=C(c1sccc1-n1cccc1)N1CCCC1	-3%	?	-3%	27%[10 µM]	-83*	-11%
Cn1nccc1C(=O)Oc1ccc(/C=N/NC(=O)c2ccccc2O)cc1	?	?	-3%	0.89µM*	/	/
CCOc1ccc(NC(=O)CNC(=O)c2cccs2)cc1	15%	-4%	2%	-32%	/	/
O=C(NCc1ccco1)c1cccnc1Cl	-2%	?	-9%	/	-11	?
CC1=NOC(=O)/C1=C\c1ccc(-c2ccc(Cl)c(C(=O)O)c2)o1	16%	0.89µM*	?	/	/	/
Cc1ccc(C(=O)NC(=S)NCC2CCCO2)cc1[N+](=O)[O-] (centres undefined)	-2%	14µM*	0%	15%	/	/
N[C@H](CSSC[C@@H](N)C(=O)O)C(=O)O	/	/	3%	/	/	/
C=CCN1CCN(C(c2cc(OC)ccc2OC)c2nnnn2CC2CCCO2)CC1 (centres undefined)	4%	28µM*	13%	10%	?	-12%
C=CCn1c(SCC(=O)NCC2CCCO2)nc2scc(-c3ccco3)c2c1=O (centres undefined)	4%	25µM*	-8%	-15%[10 µM]	-13	-26%
O=C1O[C@@H]([C@@H](O)CO)[C@@H](O)[C@H]1O	13%	8%[20.9 µM]	1%[21.7 µM]	6%	/	-8%
CCCS(=O)(=O)c1nc(S(=O)(=O)c2ccc(C)cc2)c(NCCN2CCOCC2)s1	-10%	14µM*	1%	-16%	-107*	-5%
COc1ccc(-n2c(=O)c(CCc3ccccc3)nc3cnc(OC)nc32)cc1	/	1%	/	-42%	/	/
CCCNC(=O)c1ccc(C2SCC(=O)N2Cc2ccccc2)cc1 (centres undefined)	24%	-3%	-11%	15%[10 µM]	?	3.2µM*
O=c1cc(CSc2nnnn2-c2ccccc2)nc2nc[nH]n12	-7%	?	-1%	-5%[10 µM]	39	-22%
CCOCCOCC	/	5%	11%[21.7 µM]	-2%	/	3%
CCc1ccc(C(=O)Nc2cc(C)ccc2F)s1	16%[9.22 µM]	13%	-1%	-20%	/	/
O=C(N/N=C/c1ccc(O)cc1)c1cccc(N/N=C/c2ccc(O)cc2)c1	-7%[9.22 µM]	22µM*	1%	-14%[10 µM]	/	/
Cc1cccc(CN2CCN(C(=O)CCl)CC2)c1	?	0.32µM*	10%	-18%[10 µM]	33	/
COCCn1c(CNc2ccc(F)cc2)nnc1SCC(=O)Nc1ccc(OC)cc1OC	9%	13µM*	-2%	11%[10 µM]	0	-11%
O=C(NN1C(=O)C2C(c3ccccc3)C=CC(c3ccccc3)C2C1=O)c1cccc(Br)c1 (centres undefined)	?	-2%	-1%	-25%[10 µM]	-25	-16%
SMILES	HTT aggregate	ALDH1A1 block	CBFb RUNX1 block	HTT cytoprotect	PNC inhibitor	HPGD block
O=C(Nc1cccc2c1C(=O)NC2=O)c1ccc(S(=O)(=O)N2CCCC2)cc1	-20%	?	5%	-1%	-111*	?
COc1ccc(C(=O)NC(=S)Nc2cccnc2)cc1[N+](=O)[O-]	?	22µM*	16%	-4%[10 µM]	/	/
CC(=O)c1c(N2CCOCC2)nc2ccc(Cl)cc2c1-c1ccccc1	-6%[9.22 µM]	/	-1%	2%[10 µM]	/	/
O=C(O)/C=C\C(=O)Nc1cccc2c1-c1ccccc1C2=O	/	1%[13.5 µM]	/	-3%[10 µM]	/	-18%
COC(=O)c1cc(NCc2ccc3c(c2)OCO3)ccc1N1CCOCC1	7%	14µM*	0%	-14%[0.074 µM]	35	-6%
N#Cc1ccc(CN2CC[C@@]3(CCCN(C(=O)c4cnccn4)C3)C2)cc1	/	2%	/	21%	/	-3%
COc1ccccc1NC(=O)N1CCn2c(nc3ccccc32)C1	4%	8%	-1%	-15%	?	-2%
CC1(CC(=O)O)O[C@H]2CCCCC[C@H]2O1 (some centres undefined) (tested in a mixture with another compound)	/	1%[13.5 µM]	/	1%[10 µM]	/	-8%
Clc1ccccc1CNCC1CCC(CNCc2ccccc2Cl)CC1 (centres undefined)	/	-1%	16%[21.7 µM]	-81%	/	-6%
CCSc1nnc(NC(=O)c2ccc(S(=O)(=O)N(C)C)cc2)s1	8%	-12%	?	/	/	/
COC(=O)C(NNc1ccccc1)(NC(=O)c1ccc(F)cc1)C(F)(F)F (centres undefined)	24%	?	6%	1%	-4	-14%
CCN(CC)S(=O)(=O)c1ccc(NC2c3ccccc3C(=O)N2CCN2CCOCC2)cc1 (centres undefined)	11%	0.2µM*	5%	0%[10 µM]	-12	-11%
Cc1ccc(OC(=O)COc2ccccc2C)c(-n2nc3ccccc3n2)c1	4%	32µM*	27%	30%[10 µM]	8	?
Cc1cc(C)n2nc(SCN3C(=O)c4ccccc4C3=O)nc2n1	-11%	?	-3%	-36%	23	22µM*
CC(=O)O[C@H]1CC[C@@]2(C)C(=CC[C@@H]3[C@@H]4CC[C@H](c5cc(C(F)(F)F)n(C(C)=O)n5)[C@]4(C)CC[C@@H]32)C1	/	4%[13.5 µM]	/	-5%[10 µM]	/	-5%
Cc1ccc(C(=O)CNc2cccc(Cl)c2)cc1	17%	22µM*	11%	?	26	-9%
CSc1nc(N2CCOCC2)c2c(c1C#N)CC(C)(C)OC2	-10%	-5%	4%	-17%	31	-9%
